The panel holds about 79,000 compounds, 15% with a hit somewhere; the sample as a whole holds those more often. The source made the active and inactive calls. No stated cut-off is given here; in the data, active means growth inhibition above about 70%; inactive means the rest.
Legend:
[1] = NCI Yeast Anticancer Drug Screen. Data for the rad52 strain (AID 147);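 further: 0% = growth of vehicle-treated control cultures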; conditions: S. cerevisiae rad52 mutant growth inhibition, active compounds read high
Method in brief: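 The repair-mutant yeast strain was incubated with compounds, then growth was read and inhibition derived relative to vehicle.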

[2] = NCI Yeast Anticancer Drug Screen. Data for the wt1 strain (AID 149);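 further: 0% = growth of vehicle-treated wt1 cultures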; conditions: S. cerevisiae wt1 strain (SPY 50644) growth inhibition, active compounds read high
Method in brief: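 The wt1 strain was treated with compounds, and growth was compared with vehicle-treated cultures to give inhibition.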

[3] = NCI Yeast Anticancer Drug Screen. Data for the rad50EPP+ strain (AID 151);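 further: 0% = growth of vehicle-treated control cultures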; conditions: S. cerevisiae rad50 mutant strain, active compounds read high
Method in brief: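 Vehicle-normalised growth inhibition; rad50EPP+ yeast strain, altered in DNA damage repair, compound-treated.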

[4] = NCI Yeast Anticancer Drug Screen. Data for the mgt1 strain (AID 153); conditions: S. cerevisiae mgt1 mutant growth inhibition, active compounds read high
Method in brief: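 Vehicle-normalized growth inhibition is determined in mgt1 yeast, a strain selected for a defined alteration in DNA repair or cell cycle control.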

[5] = NCI Yeast Anticancer Drug Screen. Data for the rad50 strain (AID 155);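 further: 0% = growth of vehicle-only cultures of the same strain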; conditions: S. cerevisiae rad50 strain growth inhibition, active compounds read high
Method in brief: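 Cells are treated with compound, grown, and their growth is then scored against vehicle-only cultures of the same repair-deficient yeast strain.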

[6] = NCI Yeast Anticancer Drug Screen. Data for the mec2-1 strain (AID 157); conditions: S. cerevisiae mec2-1 strain, active compounds read high
Method in brief: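 Mutant yeast (mec2-1) grown with compound; growth inhibition relative to vehicle control reported.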

[7] = NCI Yeast Anticancer Drug Screen. Data for the rad14 strain (AID 159);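 further: 0% = growth of vehicle-treated control cultures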; conditions: S. cerevisiae rad14 strain growth inhibition, active compounds read high
Method in brief: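 Readout: yeast growth inhibition, referenced to vehicle-only cultures. Strain bears a defined alteration in DNA damage repair.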

[8] = NCI Yeast Anticancer Drug Screen. Data for the sgs1 mgt1 strain (AID 161);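 further: 0% = growth of cultures given vehicle only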; conditions: S. cerevisiae sgs1 mgt1 strain, active compounds read high
Method in brief: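 Yeast cells carrying a defined DNA-repair defect were exposed to test compounds. Growth inhibition was measured relative to vehicle-treated controls.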

[9] = NCI Yeast Anticancer Drug Screen. Data for the CLN2oe strain (AID 163);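 further: 0% = growth of vehicle-only control cultures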; conditions: S. cerevisiae CLN2oe strain, active compounds read high
Method in brief: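 Compounds are applied to yeast harbouring a defined cell-cycle control change; reduced growth compared with vehicle-treated controls gives the value.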

[10] = NCI Yeast Anticancer Drug Screen. Data for the cln2 rad14 strain (AID 165);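 further: 0% = growth equal to vehicle treated cultures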; conditions: S. cerevisiae cln2 rad14 strain, active compounds read high
Method in brief: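 Readout is yeast growth inhibition versus vehicle-treated controls, using a strain with cln2 and rad14 alterations exposed to compound.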

[11] = NCI Yeast Anticancer Drug Screen. Data for the bub3 strain (AID 167); conditions: S. cerevisiae bub3 mutant strain, active compounds read high
Method in brief: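 Part of a panel of yeast mutants defective in DNA damage repair or cell cycle regulation. Each strain is grown with compound, and inhibition is calculated relative to solvent-treated cultures.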

[12] = NCI Yeast Anticancer Drug Screen. Data for the wt2 strain (AID 169);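 further: 0% = growth of vehicle-treated yeast cultures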; conditions: S. cerevisiae wt2 strain growth inhibition, active compounds read high
Method in brief: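 Against vehicle-treated controls, the growth of yeast exposed to each compound was compared, and the inhibition was recorded.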

[13] = NCI Yeast Anticancer Drug Screen. Data for the mlh1 strain (AID 171);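 further: 0% = growth of vehicle-treated control cultures of the same strain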; conditions: S. cerevisiae mlh1 strain growth inhibition, active compounds read high
Method in brief: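 Measured: yeast growth. Reference: vehicle-treated controls. Organism: strain with a defined alteration affecting DNA damage repair or cell cycle control, treated with compound.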

[14] = NCI Yeast Anticancer Drug Screen. Data for the sgs1 strain (AID 173);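 further: 0% = growth of vehicle-only control cultures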; conditions: S. cerevisiae sgs1 mutant, active compounds read high
Method in brief: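 Each compound was added to cultures of the altered yeast strain. Growth was recorded, and inhibition was derived by comparison with vehicle controls.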

[15] = NCI Yeast Anticancer Drug Screen. Data for the mlh1 rad18 strain (AID 175); conditions: S. cerevisiae mlh1 rad18 strain growth inhibition, active compounds read high
Method in brief: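 Genetically defined yeast (DNA repair-deficient) exposed to compounds; growth inhibition determined relative to vehicle.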

[16] = NCI Yeast Anticancer Drug Screen. Data for the rad18 strain (AID 177); conditions: S. cerevisiae rad18 mutant growth inhibition, active compounds read high
Method in brief: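 Vehicle-treated cultures served as the baseline for scoring compound-induced growth inhibition in DNA-repair-mutant yeast.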

[17] = at 5.0 µM (retest, dose inferred, filed as 0.5)
[18] = at 50.0 µM (retest, dose inferred, filed as 5.0)

Measured: growth inhibition

COc1ccccc1/C=C\C(=O)C1COCN1 (stereo not drawn)
active: [1]; at 33.0 µM 71% | [1]; at 100.0 µM 99% | [2]; at 100.0 µM 99% | [3]; at 33.0 µM 73% | [3]; at 100.0 µM 92% | [4]; at 100.0 µM 99% | [5]; at 33.0 µM 95% | [5]; [18] 82% | [5]; at 50.0 µM 97.2% | [5]; at 100.0 µM 98% | [6]; at 50.0 µM 98.7% | [6]; at 100.0 µM 99% | [7]; at 100.0 µM 99% | [8]; [18] 75% | [8]; at 50.0 µM 84.7% | [9]; at 100.0 µM 98% | [11]; at 50.0 µM 97.3% | [11]; at 100.0 µM 99% | [12]; at 100.0 µM 99% | [13]; at 33.0 µM 83% | [13]; at 100.0 µM 99% | [14]; at 33.0 µM 92% | [14]; at 100.0 µM 99% | [15]; [18] 82% | [15]; at 50.0 µM 99.1% | [16]; at 100.0 µM 98%
inactive: [1]; at 1.2 µM 4% | [1]; at 3.7 µM 14% | [1]; at 11.0 µM 25% | [2]; at 1.2 µM -4% | [2]; at 3.7 µM -4% | [2]; at 11.0 µM -7% | [2]; at 33.0 µM 19% | [3]; at 1.2 µM 11% | [3]; at 3.7 µM 20% | [3]; at 11.0 µM 42% | [4]; at 1.2 µM -1% | [4]; at 3.7 µM -2% | [4]; at 11.0 µM -2% | [4]; at 33.0 µM 53% | [5]; at 1.2 µM 9% | [5]; at 3.7 µM 6% | [5]; [17] -141% | [5]; at 11.0 µM 12% | [6]; at 1.2 µM 4% | [6]; at 3.7 µM 5% | [6]; [17] -49% | [6]; at 11.0 µM 12% | [6]; at 33.0 µM 38% | [6]; [18] 28% | [7]; at 1.2 µM 0% | [7]; at 3.7 µM -1% | [7]; at 11.0 µM 9% | [7]; at 33.0 µM 38% | [8]; [17] -63% | [9]; at 1.2 µM 2% | [9]; at 3.7 µM 1% | [9]; at 11.0 µM 1% | [9]; at 33.0 µM 13% | [10]; [17] -57% | [10]; [18] -60% | [10]; at 50.0 µM 7.45% | [11]; at 1.2 µM 0% | [11]; at 3.7 µM 9% | [11]; [17] -53% | [11]; at 11.0 µM 18% | [11]; at 33.0 µM 69% | [11]; [18] 69% | [12]; at 1.2 µM 2% | [12]; at 3.7 µM 1% | [12]; at 11.0 µM 0% | [12]; at 33.0 µM 37% | [13]; at 1.2 µM 9% | [13]; at 3.7 µM 2% | [13]; at 11.0 µM 12% | [14]; at 1.2 µM 1% | [14]; at 3.7 µM 2% | [14]; at 11.0 µM 18% | [15]; [17] -122% | [16]; at 1.2 µM 0% | [16]; at 3.7 µM 5% | [16]; at 11.0 µM 15% | [16]; at 33.0 µM 67%

— PubChem BioAssay (NCI)
